Experimental data from PubChem BioAssay.

assay: S. cerevisiae RM11-1a growth modifiers, primary screen, strain RM11-1a, OD600, basal, 24 h (AID 1177); settings: OD600, 24 h, higher = more signal, called active from +8 up or from −8 down;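 also: cultures grown under basal conditions with no added stressor; test concentration not given here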

z-score, inactive:
CCCNC(=O)[C@@]1(Sc2ccc(C)cc2)CC(=O)N(Cc2ccccc2Cl)[C@@H]1c1ccc(CO)cc1I -0.641
C=CCN1Cc2ccccc2[C@H]2OC(c3ccc(OCCCO)cc3)=N[C@@]2(CCS(=O)(=O)c2ccccc2)C1=O 0.86
[N-]=[N+]=Nc1ccccc1C[C@]1(C(=O)N2CCOCC2)N=C(c2ccc(OCCCO)cc2)O[C@H]1c1ccccc1N=[N+]=[N-] 0.275
C[C@]1(C(=O)O)c2ccccc2C(=O)N(Cc2cc(F)cc(C(F)(F)F)c2)[C@H]1c1ccc(CO)cc1 -1.33
CC(C)c1nc2cc(Br)ccc2c(=O)o1 0.0542
CN(C)CCCC[C@@H]1NC(=O)[C@H]2C[C@@H](C(=O)O)[C@@H](c3ccc(O)cc3)N2C1=O -0.304
CN1C(=O)C2C(C3CC3)C=C3CN(Cc4cccc(Cl)c4)[C@@H]([C@@H](O)Cc4ccccc4)C3C2C1=O (stereo partly specified) 0.248
C=CCC(OC(C)=O)[C@@H]1[C@@H](N(Cc2ccc(-c3cccc(C(F)(F)F)c3)o2)C(=O)c2ccc(-c3ccccc3)cc2)c2cc(OCCCO)ccc2N1C(=O)c1ccc2ccccc2c1 (stereo partly specified) 1.27
CCCCC(O)C1C=CC2C(=O)N(c3ccccc3)C(=O)C2N1Nc1ccc(C#N)cc1 (stereo unspecified) 0.63
NC(=O)N1C(=O)C2C(C1=O)C1C=C(CCCO)C2C(c2ccc(CN3CCCC3)cc2)N1Cc1sc2ccccc2c1Cl (stereo unspecified) -0.243
CC(C)=CCCC(C)=CC(O)C1C=CC2C(=O)NC(=O)C2N1Nc1ccccn1 (stereo unspecified) -0.881
Cc1ccc(S[C@]2(C(=O)NCCCN(C)C)CC(=O)N(C3Cc4ccccc4C3)[C@@H]2c2ccc(CO)cc2I)cc1 0.609
COc1ccc(C#Cc2ccc3c(c2)[C@]2(C(=O)N3)[C@H](C(=O)O)[C@H]3C(=O)O[C@H](c4ccccc4)[C@H](c4ccccc4)N3[C@@H]2c2ccccc2OCCO)cc1 2.48
COc1ccc(CCNC(=O)[C@@H]2c3ccccc3C(=O)N(Cc3ccccc3OC)[C@H]2c2ccc(CO)cc2)cc1 -0.341
C=CCC(OC(C)=O)[C@@H]1[C@@H](N(Cc2cccc3ccccc23)C(=O)Cc2ccc(OC)cc2)c2cc(OCCCO)ccc2N1C(=O)Cc1ccc2ccccc2c1 (stereo partly specified) -0.372
CC(C)(C)OC(=O)CC[C@@]1(C(=O)NCCN2CCOCC2)N=C(c2ccc(OCCCO)cc2)O[C@@H]1c1ccccc1CN=[N+]=[N-] -0.922
CC(C)NC(=O)[C@@]1(C)c2ccccc2C(=O)N(Cc2ccccc2)[C@H]1c1ccc(CO)cc1 -1.29
CN(C)c1ccc(C(O)C2C=CC3C(=O)N(Cc4ccccc4)C(=O)C3N2n2cnnc2)cc1 (stereo unspecified) -0.794
COc1ccc(C(=O)Nc2ccc(CN3C(=O)[C@@]4(O[C@@H](CCn5cc(CCO)nn5)[C@H]([Si](C)(C)c5ccc(OC)cc5)[C@H]4C)c4ccccc43)cc2)cc1 2.47
CC(C)C[C@H]1NC(=O)C([C@@H](C)OCc2ccccc2)NC(=O)[C@@]23C(=O)N[C@@H](Cc4ccccc4)C2[C@H](C)[C@@]2(C)O[C@H]2C3/C=C/C/C=C\CNC1=O (stereo partly specified) -0.3
COc1ccc([Si](C)(C)[C@@H]2[C@@H](CC(=O)N3CCC[C@H]3CO)O[C@]3(C(=O)N(Cc4cccc(N5CCCCC5=O)c4)c4ccccc43)[C@H]2C)cc1 0.625
CO[C@H]1O[C@H](CO)[C@@H](OC(=O)Nc2ccccc2-c2ccccc2)[C@H](OC(=O)Nc2ccccc2)[C@H]1OC(=O)Nc1ccccc1 2.81
CCCCC(O)C1C=CC2C(=O)N(c3ccccc3)C(=O)C2N1Nc1ccc([N+](=O)[O-])cc1 (stereo unspecified) -0.385
C=CCNC(=O)[C@@H]1[C@H]2C(=O)O[C@H](c3ccccc3)[C@H](c3ccccc3)N2[C@H](c2ccc(OCCO)cc2)[C@@]12C(=O)Nc1ccc(C#CC3(O)CCCCCC3)cc12 1.16
CN1C(=O)C2C(C1=O)C1C=C(c3ccc(CO)cc3)C2C(C2CC2)N1C (stereo unspecified) 0.358
COC(=O)[C@@]1(Cc2ccc(F)cc2)[C@H]2c3cc(C(=O)N4CCCC4)n(Cc4ccccn4)c3C[C@H]2CN1C(=O)c1ccccc1 0.938
NC(=O)N1C(=O)C2C(C1=O)C1C=C(CCCO)C2C(c2ccc(CN3CCCC3)cc2)N1Cc1cc2c(cc1Br)OCO2 (stereo unspecified) -0.572
CCCCN1CC=CC23O[C@@H]4/C=C\CCCOC(=O)C4[C@H]2C(=O)N(C(CO)C(C)C)[C@@H]3C1=O (stereo partly specified) -0.427
O=C1O[C@H](c2ccccc2)[C@H](c2ccccc2)N2[C@H]1[C@@H](C(=O)N1CCN(c3ncccn3)CC1)[C@]1(C(=O)Nc3ccc(C#CCCO)cc31)[C@H]2c1ccc(O)cc1 0.254
O=C1NC(=O)C2C1C=CC(C(O)c1ccc([N+](=O)[O-])cc1)N2Nc1ccccn1 (stereo unspecified) 0.485
O=C1C2C=CC(C(O)c3ccc([N+](=O)[O-])cc3)N(Nc3ccccc3F)C2C(=O)N1c1ccccc1 (stereo unspecified) 0.646
COc1ccc([Si](C)(C)[C@@H]2[C@@H](CC(=O)N(CCO)Cc3ccccc3)O[C@]3(C(=O)N(Cc4ccc(I)cc4)c4ccccc43)[C@H]2C)cc1 2.45
CN1C(=O)C2C(C1=O)C1C=C(CCCO)C2C(C2CC2)N1Cc1cccc(OC(F)(F)F)c1 (stereo unspecified) 0.132
CCOC(=O)C[C@H]1[C@H](OC(=O)c2cc3ccccc3oc2=O)[C@@H](NC(=O)CC(C)C)c2cc(OCCCO)ccc2N1C(=O)Cc1ccc(OC)cc1 -0.746
NC(=O)N1C(=O)C2C(C1=O)C1C=C(CCCO)C2C(C2CC2)N1Cc1sc2ccccc2c1Cl (stereo unspecified) 0.269
COCCn1c(C(=O)N(C)C)cc2c1C[C@H]1CN(C(=O)c3ccccc3)[C@@](Cc3ccc(OC)cc3)(C(=O)OC)[C@@H]21 1.03
